Mtb FBA inh – Mtb fructose-bisphosphate aldolase inhibition. purified M. tuberculosis FBA, fluorescence read-out. inhibition, % at 1 µM. 360,000 tested, 2.3% active; in the data active = inhibition above about 27%;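 also: 0% = vehicle and 100% = reference inhibitor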
GDH-TPI inh – inhibits GDH-TPI coupling enzymes, artifact for Mtb FBA screen. GDH-TPI coupled enzyme counterscreen, NADH absorbance. inhibition, % at 4.8 µM. 360,000 tested, 1.2% active. AID 588335; in the data active = inhibition above about 30%;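 also: 0% = DMSO wells and 100% = wells lacking the enzyme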
BioA inh-1 – blocks M. tuberculosis BioA enzyme activity | purified M. tuberculosis BioA enzyme, plate reader | inhibition, % at 9.99 µM | 360,000 tested, 0.096% active | AID 602481; in the data active = inhibition above about 40%
BH1578 lux ind – quorum light induction in luxS cqsA deficient V. cholerae; V. cholerae BH1578 lux reporter, luminescence, 6 h; activation, % at 18.7 µM; 350,000 tested, 0.16% active; in the data active = activation mostly above about 9.7%, no sharp cut-off
BioA inh-2 – Mtb BioA enzyme inhibition. 310 tested, under 10 active. purified BioA enzyme, plate reader, dose response. AID 651679. shares compounds with BioA inh-1. max activity, %;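 also: top concentration of the dilution series was 10 µM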
Target sequence (P9WQ81 whole entry, looked up): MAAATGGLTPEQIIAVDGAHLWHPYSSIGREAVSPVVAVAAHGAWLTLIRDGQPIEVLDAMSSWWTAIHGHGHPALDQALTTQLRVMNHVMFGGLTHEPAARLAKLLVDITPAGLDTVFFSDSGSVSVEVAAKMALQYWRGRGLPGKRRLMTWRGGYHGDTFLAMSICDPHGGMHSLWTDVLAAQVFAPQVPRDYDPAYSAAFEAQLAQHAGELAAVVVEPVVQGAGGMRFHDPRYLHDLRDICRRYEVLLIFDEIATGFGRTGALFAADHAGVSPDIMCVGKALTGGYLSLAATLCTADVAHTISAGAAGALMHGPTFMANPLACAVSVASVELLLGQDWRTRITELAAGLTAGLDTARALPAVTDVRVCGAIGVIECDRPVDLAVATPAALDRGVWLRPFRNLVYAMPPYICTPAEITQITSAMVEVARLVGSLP
HepG2 cytotox – HepG2 viability loss. max activity, %. HepG2 cytotoxicity, plate reader. shares compounds with BioA inh-1. 310 tested, under 10 active
3T3 cytotox 5 – NIH3T3 viability loss; shares compounds with BioA inh-1; 310 tested, under 10 active; NIH3T3 cytotoxicity, plate reader; activity change, negative = cytotoxicity, % at 26 µM
Starred values were filed as active, the others as inactive; i = inactive; · = no result given. Compounds with a hit are over-represented: about 3% of the library has one in this group of screens. Unless noted, no rule for the calls is given here.

SMILES | Mtb FBA inh | GDH-TPI inh | BioA inh-1 | BH1578 lux ind | BioA inh-2 | HepG2 cytotox | 3T3 cytotox 5
C[C@H](CO)N1C[C@H](C)[C@H](CN(C)S(=O)(=O)c2cn(C)cn2)Oc2ccc(NS(=O)(=O)c3ccccc3)cc2CC1=O | · | · | 1 | · | · | · | ·
O=C(NCc1ccco1)c1ccc(-c2ccc3nccn3c2)cc1 | 8 | 3 | 48* | 2 | 4 | 28 | 11
CC1(C)OC(=O)N(c2ccccc2)C12C=Cc1c(ccc3ccccc13)O2 (stereo unspecified) | -1 | 0 | 0 | i | · | · | ·
COc1ccc(S(=O)(=O)Nc2cccc3c2O[C@@H](CN(C)Cc2ccc(C(=O)Nc4ccccc4N)cc2)[C@@H](C)CN([C@@H](C)CO)C3=O)cc1 | · | · | 1 | · | · | · | ·
Cc1nc(N)sc1C(=O)N/N=C/c1ccc([N+](=O)[O-])cc1 | 2 | 23 | -2 | 1 | · | · | ·
CO[C@H]1CN(C)C(=O)c2cc(NC(=O)C3CC3)ccc2OC[C@H](C)N(C(=O)c2cnccn2)C[C@@H]1C | · | · | 0 | · | · | · | ·
CC(=O)c1ccc(N2CCN(S(=O)(=O)c3c(C(=O)N4CCCC4)c(C)n(C)c3C)CC2)cc1 | 1 | 40* | 42* | -7 | -3 | -5 | 13
COc1ccccc1NC(=O)N(C)C[C@H]1Oc2cc(Br)ccc2S(=O)(=O)N([C@@H](C)CO)C[C@@H]1C | · | · | 4 | · | · | · | ·
CC(Oc1cc2oc(=O)c3c(c2cc1Cl)CCC3)C(=O)NCc1cccnc1 (stereo unspecified) | 25 | 6 | 47* | i | -8 | -20 | -5
CC(C)NC(=O)Nc1ccc2c(c1)CC(=O)N([C@H](C)CO)C[C@@H](C)[C@H](CN(C)Cc1ccc(-c3ccccc3)cc1)O2 | · | · | -1 | · | · | · | ·
CC(=O)c1ccc(N2CCN(C(=O)Cc3ccccc3)CC2)c(F)c1 | 2 | 3 | 55* | -1 | -5 | 20 | 2
CCCN1CCN(C(=O)C2CCN(c3nnc(C)c4c(C)n(-c5ccc(C)cc5)nc34)CC2)CC1 | 4 | 13 | 41* | 4 | -5 | 17 | -9
C[C@@H]1CN([C@H](C)CO)C(=O)c2cc(C#CC3CCCCC3)cnc2O[C@H]1CN(C)Cc1cncnc1 | · | · | 4 | · | · | · | ·
CCOc1ccc2c(c1)c(N=Nc1cccc(C(=O)O)c1)c(O)n2C | -8 | 10 | 3 | 0 | · | · | ·
COC(=O)C[C@@H]1CC[C@@H]2[C@H](COC[C@@H](O)CN2C(=O)Nc2cccc(F)c2)O1 | · | · | 46* | · | -7 | i | -1
COc1cccc(CNC(=O)c2ccc(NC(=O)C3=CSCCO3)cc2)c1 | 2 | 8 | 48* | i | -7 | 18 | 2
Cc1cc(=O)[nH]c(N/N=C/c2ccccc2C(F)(F)F)n1 | -3 | 4 | · | 0 | · | · | ·
C[C@H]1CN([C@@H](C)CO)C(=O)Cc2cc(NC(=O)NC3CCCCC3)ccc2O[C@@H]1CN(C)C(=O)Nc1ccc(C(F)(F)F)cc1 | · | · | 1 | · | · | · | ·
CC(=O)c1ccc(N2CCN(C(=O)c3ccc(Br)cc3)CC2)c(F)c1 | 2 | 8 | 93* | -1 | -6 | -11 | 2
CC(=O)OCC(=O)[C@@]1(OC(C)=O)[C@@H](C)C[C@H]2[C@@H]3C[C@H](F)C4=CC(=O)C=C[C@]4(C)[C@@]3(F)[C@@H](O)C[C@@]21C | -3 | 3 | 51* | i | -5 | 16 | 6
C[C@@H]1CN([C@H](C)CO)C(=O)Cc2cc(NC(=O)CCC(F)(F)F)ccc2O[C@@H]1CN(C)Cc1ccc(C(=O)Nc2ccccc2N)cc1 | · | · | -1 | · | · | · | ·
Cc1cccc(-n2c(SCC(=O)N(C)C3CCS(=O)(=O)C3)nc3ccccc3c2=O)c1C (stereo unspecified) | -1 | 4 | 47* | -5 | 3 | 17 | 4
CC(=O)c1ccc(C(=O)N2CCCC(CCC(=O)N(C)CCc3ccccn3)C2)s1 (stereo unspecified) | 5 | 5 | 66* | 0 | 3 | -15 | -10
CCOc1ccc2[nH]c(=O)c(CN(Cc3nnnn3Cc3ccco3)C3CCCCC3)cc2c1 | 16 | -2 | -2 | 1 | · | · | ·
CCNC(=S)Nc1ccc2c(c1)c(=O)n(C)n2-c1cc(C)cc(C)c1 | 8 | 13 | 3 | -1 | · | · | ·
SMILES | Mtb FBA inh | GDH-TPI inh | BioA inh-1 | BH1578 lux ind | BioA inh-2 | HepG2 cytotox | 3T3 cytotox 5
C[C@@H]1CN([C@@H](C)CO)C(=O)c2cccc(NS(=O)(=O)c3ccc(F)cc3)c2O[C@@H]1CN(C)S(C)(=O)=O | · | · | -1 | · | · | · | ·
CCC(CO)[n+]1c(C)cc(/C=C2\Sc3ccccc3N2Cc2ccccc2)cc1C (stereo unspecified) | 0 | 4 | 53* | 0 | -6 | 14 | -9
CC(C)CC#Cc1ccc2c(c1)O[C@@H](CN(C)C(=O)C1CCC1)[C@H](C)CN([C@H](C)CO)S2(=O)=O | · | · | 1 | · | · | · | ·
O=C(Cc1ccncc1)NCC[C@H]1CC[C@@H](NC(=O)C2CCC2)[C@@H](CO)O1 | · | · | -1 | · | · | · | ·
CO[C@H]1CN(C)C(=O)c2cc(NC(=O)NC(C)C)ccc2OC[C@H](C)N(C)C[C@H]1C | · | · | -4 | · | · | · | ·
COC(=O)c1sc(N)c(C(=O)OC)c1CSc1nnc(-c2ccccc2Cl)n1C | 2 | 14 | 59* | -12 | -5 | 7 | -8
NC(=O)c1ccc2nc(-c3ccccc3)c(-c3ccccc3)nc2c1 | 15 | 23 | 1 | 6 | · | · | ·
C[C@H]1CN([C@@H](C)CO)C(=O)c2cc(NC(=O)c3ccncc3)ccc2O[C@H]1CN(C)C | · | · | -1 | · | · | · | ·
O=C(C[C@@H]1C[C@@H]2c3cc(NC(=O)Nc4ccccc4)ccc3O[C@@H]2[C@H](CO)O1)NCc1cccnc1 | · | · | 1 | · | · | · | ·
CNC(=O)C[C@H]1CC[C@@H]2[C@H](COC[C@@H](O)CN2C(=O)Nc2ccc3c(c2)OCO3)O1 | · | · | 50* | · | -8 | i | -4
O=C(Nc1ccc(F)c(F)c1)C1CCN(S(=O)(=O)c2cccs2)CC1 | 0 | 0 | 58* | i | -9 | 14 | -5
C=C(C)n1c(=O)n(Cc2ccccc2C)c2ccccc21 | 3 | -10 | 48* | i | -10 | -14 | -18
C[C@@H]1CN([C@H](C)CO)C(=O)c2cc(NS(C)(=O)=O)ccc2O[C@@H](C)CCCCO[C@@H]1CN(C)S(=O)(=O)c1cn(C)cn1 | · | · | -10 | · | · | · | ·
CCCN1[C@@H]2c3ccc(C4=CCCCC4)c(=O)n3C[C@@H]2[C@@H](CO)[C@@H]1C(=O)NCCCN(C)C | · | · | -2 | · | · | · | ·
CCCc1cc(=O)oc2c3c(cc(OCC(=O)NCCCn4ccnc4)c12)OC(C)(C)CC3 | 170* | 16 | 43* | -1 | -6 | 8 | -6
Cc1noc(C)c1S(=O)(=O)N(C)C[C@H]1OCCCC[C@H](C)Oc2ccc(NC(=O)Cc3ccccc3)cc2C(=O)N([C@@H](C)CO)C[C@H]1C | · | · | -1 | · | · | · | ·
COc1ccc(S(=O)(=O)N(C)C[C@@H]2Oc3c(NC(=O)c4nc5ccccc5s4)cccc3C(=O)N([C@@H](C)CO)C[C@@H]2C)cc1 | · | · | 10 | · | · | · | ·
CC1CCCN(c2ccc(C(=O)Nc3cccnc3)cc2[N+](=O)[O-])C1 (stereo unspecified) | -5 | 6 | 54* | -1 | -7 | 5 | -9
C[C@@H]1CN([C@H](C)CO)S(=O)(=O)c2ccc(-c3ccc(C(=O)N(C)C)cc3)cc2O[C@@H]1CN(C)Cc1ccc2c(c1)OCO2 | · | · | -2 | · | · | · | ·

Screens (PubChem)
